# Measurements from the supplement of paper PMC6992640.
# Counter-ions that a name gives are not always drawn.
# System: HCI01 (cells of a triple-negative basal-like breast cancer xenograft)
# Experiment: cell viability of combination (% of vehicle); higher = less cytotoxic
# Conditions: 1 µM; 72 h; partner dose: 10 nM
# Protocol: (§1)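 PDX cells were treated for 72 h with each drug at 1 µM plus carfilzomib (10 nM; 100 nM for WHIM2). Luciferase viability is expressed as percent of vehicle.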
row,SMILES,cell viability of combination
1,COCCOC(=O)C1=C(C)NC(C)=C(C(=O)OCC=Cc2ccccc2)C1c1cccc([N+](=O)[O-])c1 (centres undefined) [Cilnidipine] + CC(C)C[C@H](NC(=O)[C@H](CCc1ccccc1)NC(=O)CN1CCOCC1)C(=O)N[C@@H](Cc1ccccc1)C(=O)N[C@@H](CC(C)C)C(=O)[C@@]1(C)CO1 [Carfilzomib],104
2,Nc1ccc2cc3ccc([NH3+])cc3nc2c1.Nc1ccc2cc3ccc([NH3+])cc3nc2c1.O=S(=O)([O-])[O-] [Proflavine Hemisulfate] + CC(C)C[C@H](NC(=O)[C@H](CCc1ccccc1)NC(=O)CN1CCOCC1)C(=O)N[C@@H](Cc1ccccc1)C(=O)N[C@@H](CC(C)C)C(=O)[C@@]1(C)CO1 [Carfilzomib],78
3,COc1nc2ccc(Br)cc2cc1[C@@H](c1ccccc1)[C@@](O)(CCN(C)C)c1cccc2ccccc12 [Bedaquiline fumarate] + CC(C)C[C@H](NC(=O)[C@H](CCc1ccccc1)NC(=O)CN1CCOCC1)C(=O)N[C@@H](Cc1ccccc1)C(=O)N[C@@H](CC(C)C)C(=O)[C@@]1(C)CO1 [Carfilzomib],77.1

# System: UCD52 (cells of a triple-negative basal-like breast cancer xenograft)
# Experiment: as above
# Conditions: 1 µM; 72 h; partner dose: 10 nM
# Protocol: as §1
row,SMILES,cell viability of combination
1,C#Cc1cccc(Nc2ncnc3cc(OCCOC)c(OCCOC)cc23)c1 [Erlotinib] + CC(C)C[C@H](NC(=O)[C@H](CCc1ccccc1)NC(=O)CN1CCOCC1)C(=O)N[C@@H](Cc1ccccc1)C(=O)N[C@@H](CC(C)C)C(=O)[C@@]1(C)CO1 [Carfilzomib],49.1
2,CC(NCCCc1cccc(C(F)(F)F)c1)c1cccc2ccccc12 (centres undefined) [Cinacalcet] + CC(C)C[C@H](NC(=O)[C@H](CCc1ccccc1)NC(=O)CN1CCOCC1)C(=O)N[C@@H](Cc1ccccc1)C(=O)N[C@@H](CC(C)C)C(=O)[C@@]1(C)CO1 [Carfilzomib],56.1
3,Clc1ccc(C(Cn2ccnc2)OCc2ccsc2Cl)c(Cl)c1 (centres undefined) [Tioconazole] + CC(C)C[C@H](NC(=O)[C@H](CCc1ccccc1)NC(=O)CN1CCOCC1)C(=O)N[C@@H](Cc1ccccc1)C(=O)N[C@@H](CC(C)C)C(=O)[C@@]1(C)CO1 [Carfilzomib],62.5
4,CNC(=O)c1cc(Oc2ccc(NC(=O)Nc3ccc(Cl)c(C(F)(F)F)c3)c(F)c2)ccn1.Cl [Regorafenib hydrochloride] + CC(C)C[C@H](NC(=O)[C@H](CCc1ccccc1)NC(=O)CN1CCOCC1)C(=O)N[C@@H](Cc1ccccc1)C(=O)N[C@@H](CC(C)C)C(=O)[C@@]1(C)CO1 [Carfilzomib],52.7
5,CNC(=O)c1cc(Oc2ccc(NC(=O)Nc3ccc(Cl)c(C(F)(F)F)c3)c(F)c2)ccn1 [Regorafenib] + CC(C)C[C@H](NC(=O)[C@H](CCc1ccccc1)NC(=O)CN1CCOCC1)C(=O)N[C@@H](Cc1ccccc1)C(=O)N[C@@H](CC(C)C)C(=O)[C@@]1(C)CO1 [Carfilzomib],58.6
6,CCOC(=O)C1=C(COCCN)NC(C)=C(C(=O)OC)C1c1ccccc1Cl (centres undefined) [Amlodipine] + CC(C)C[C@H](NC(=O)[C@H](CCc1ccccc1)NC(=O)CN1CCOCC1)C(=O)N[C@@H](Cc1ccccc1)C(=O)N[C@@H](CC(C)C)C(=O)[C@@]1(C)CO1 [Carfilzomib],62.5
7,Cl.Cl.Fc1ccc(C(c2ccc(F)cc2)N2CCN(CC=Cc3ccccc3)CC2)cc1 [Flunarizine 2HCl] + CC(C)C[C@H](NC(=O)[C@H](CCc1ccccc1)NC(=O)CN1CCOCC1)C(=O)N[C@@H](Cc1ccccc1)C(=O)N[C@@H](CC(C)C)C(=O)[C@@]1(C)CO1 [Carfilzomib],61.1
8,COc1cccc2c1C(=O)c1c(O)c3c(c(O)c1C2=O)CC(O)(C(=O)CO)CC3OC1CC(N)C(O)C(C)O1.Cl (centres undefined) [Epirubicin HCl] + CC(C)C[C@H](NC(=O)[C@H](CCc1ccccc1)NC(=O)CN1CCOCC1)C(=O)N[C@@H](Cc1ccccc1)C(=O)N[C@@H](CC(C)C)C(=O)[C@@]1(C)CO1 [Carfilzomib],21
9,C[C@H]1O[C@@H](O[C@H]2[C@@H](O)C[C@H](O[C@H]3[C@@H](O)C[C@H](O[C@H]4CC[C@@]5(C)[C@H](CC[C@@H]6[C@@H]5C[C@@H](O)[C@]5(C)[C@@H](C7=CC(=O)OC7)CC[C@]65O)C4)O[C@@H]3C)O[C@@H]2C)C[C@H](O)[C@@H]1O [Digoxin] + CC(C)C[C@H](NC(=O)[C@H](CCc1ccccc1)NC(=O)CN1CCOCC1)C(=O)N[C@@H](Cc1ccccc1)C(=O)N[C@@H](CC(C)C)C(=O)[C@@]1(C)CO1 [Carfilzomib],16.9
10,COc1cc(Nc2c(C#N)cnc3cc(OCCCN4CCN(C)CC4)c(OC)cc23)c(Cl)cc1Cl [Bosutinib (SKI-606)] + CC(C)C[C@H](NC(=O)[C@H](CCc1ccccc1)NC(=O)CN1CCOCC1)C(=O)N[C@@H](Cc1ccccc1)C(=O)N[C@@H](CC(C)C)C(=O)[C@@]1(C)CO1 [Carfilzomib],35.3
11,CCOc1cc2ncc(C#N)c(Nc3ccc(F)c(Cl)c3)c2cc1NC(=O)C=CCN(C)C [Pelitinib (EKB-569)] + CC(C)C[C@H](NC(=O)[C@H](CCc1ccccc1)NC(=O)CN1CCOCC1)C(=O)N[C@@H](Cc1ccccc1)C(=O)N[C@@H](CC(C)C)C(=O)[C@@]1(C)CO1 [Carfilzomib],40.8
12,Cc1ccc(NC(=O)c2ccc(CN3CCN(C)CC3)cc2)cc1Nc1nc(-c2cccnc2)cs1 [Masitinib (AB1010)] + CC(C)C[C@H](NC(=O)[C@H](CCc1ccccc1)NC(=O)CN1CCOCC1)C(=O)N[C@@H](Cc1ccccc1)C(=O)N[C@@H](CC(C)C)C(=O)[C@@]1(C)CO1 [Carfilzomib],69.6
13,Clc1ccc(C(Cn2ccnc2)OCc2ccc(Sc3ccccc3)cc2)c(Cl)c1.O=[N+]([O-])O (centres undefined) [Fenticonazole Nitrate] + CC(C)C[C@H](NC(=O)[C@H](CCc1ccccc1)NC(=O)CN1CCOCC1)C(=O)N[C@@H](Cc1ccccc1)C(=O)N[C@@H](CC(C)C)C(=O)[C@@]1(C)CO1 [Carfilzomib],65.2
14,CC[C@H](C)[C@H]1O[C@]2(CC[C@@H]1C)C[C@@H]1C[C@@H](C/C=C(\C)[C@@H](O[C@H]3C[C@H](OC)[C@@H](O[C@H]4C[C@H](OC)[C@@H](O)[C@H](C)O4)[C@H](C)O3)[C@@H](C)/C=C/C=C3\CO[C@@H]4[C@H](O)C(C)=C[C@@H](C(=O)O1)[C@]34O)O2 [Ivermectin] + CC(C)C[C@H](NC(=O)[C@H](CCc1ccccc1)NC(=O)CN1CCOCC1)C(=O)N[C@@H](Cc1ccccc1)C(=O)N[C@@H](CC(C)C)C(=O)[C@@]1(C)CO1 [Carfilzomib],43
15,CC(C)(C)c1ccc(C(O)CCCN2CCC(C(O)(c3ccccc3)c3ccccc3)CC2)cc1 (centres undefined) [Terfenadine] + CC(C)C[C@H](NC(=O)[C@H](CCc1ccccc1)NC(=O)CN1CCOCC1)C(=O)N[C@@H](Cc1ccccc1)C(=O)N[C@@H](CC(C)C)C(=O)[C@@]1(C)CO1 [Carfilzomib],64.9
16,CN1CCCC1CCOC(C)(c1ccccc1)c1ccc(Cl)cc1.O=C(O)C=CC(=O)O (centres undefined) [Clemastine Fumarate] + CC(C)C[C@H](NC(=O)[C@H](CCc1ccccc1)NC(=O)CN1CCOCC1)C(=O)N[C@@H](Cc1ccccc1)C(=O)N[C@@H](CC(C)C)C(=O)[C@@]1(C)CO1 [Carfilzomib],61.1
17,Clc1ccc(CSC(Cn2ccnc2)c2ccc(Cl)cc2Cl)cc1.O=[N+]([O-])O (centres undefined) [Sulconazole Nitrate] + CC(C)C[C@H](NC(=O)[C@H](CCc1ccccc1)NC(=O)CN1CCOCC1)C(=O)N[C@@H](Cc1ccccc1)C(=O)N[C@@H](CC(C)C)C(=O)[C@@]1(C)CO1 [Carfilzomib],62.1
18,CC(C)C[C@H](NC(=O)[C@H](Cc1ccccc1)NC(=O)c1cnccn1)B(O)O [Bortezomib] + CC(C)C[C@H](NC(=O)[C@H](CCc1ccccc1)NC(=O)CN1CCOCC1)C(=O)N[C@@H](Cc1ccccc1)C(=O)N[C@@H](CC(C)C)C(=O)[C@@]1(C)CO1 [Carfilzomib],15.5
19,CS(=O)(=O)CCNCc1ccc(-c2ccc3ncnc(Nc4ccc(OCc5cccc(F)c5)c(Cl)c4)c3c2)o1.Cc1ccc(S(=O)(=O)O)cc1.Cc1ccc(S(=O)(=O)O)cc1 [Lapatinib Ditosylate] + CC(C)C[C@H](NC(=O)[C@H](CCc1ccccc1)NC(=O)CN1CCOCC1)C(=O)N[C@@H](Cc1ccccc1)C(=O)N[C@@H](CC(C)C)C(=O)[C@@]1(C)CO1 [Carfilzomib],47.7
20,Br.Cc1ccc(Sc2ccccc2N2CCNCC2)c(C)c1 + CC(C)C[C@H](NC(=O)[C@H](CCc1ccccc1)NC(=O)CN1CCOCC1)C(=O)N[C@@H](Cc1ccccc1)C(=O)N[C@@H](CC(C)C)C(=O)[C@@]1(C)CO1 [Carfilzomib],50.8
21,CN(C)CC=CC(=O)Nc1cc2c(Nc3ccc(F)c(Cl)c3)ncnc2cc1OC1CCOC1 (centres undefined) [Afatinib (BIBW2992)] + CC(C)C[C@H](NC(=O)[C@H](CCc1ccccc1)NC(=O)CN1CCOCC1)C(=O)N[C@@H](Cc1ccccc1)C(=O)N[C@@H](CC(C)C)C(=O)[C@@]1(C)CO1 [Carfilzomib],26.2
